Experimental findings from PubChem BioAssay (NCI) are described below.

Experiment [1] is described as follows: NCI Yeast Anticancer Drug Screen. Data for the rad50 strain (AID 155).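 Note: 0% = growth of vehicle-only cultures of the same strain.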 Particulars: S. cerevisiae rad50 strain growth inhibition, stronger effect = higher value. The method, boiled down:
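Cells are treated with compound, grown, and their growth is then scored against vehicle-only cultures of the same repair-deficient yeast strain.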

Experiment [2] in a line: NCI Yeast Anticancer Drug Screen. Data for the mec2-1 strain (AID 157). Particulars: S. cerevisiae mec2-1 strain, stronger effect = higher value. In short, it runs like this:
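Test agents were screened against the mec2-1 yeast strain, with defined DNA repair or cell cycle alteration. Growth was scored as inhibition against vehicle-only controls.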

A short description of experiment [3]: NCI Yeast Anticancer Drug Screen. Data for the sgs1 mgt1 strain (AID 161).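 Note: 0% = growth of cultures given vehicle only.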 The settings on record: S. cerevisiae sgs1 mgt1 strain, stronger effect = higher value. The method, boiled down: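 Mutant yeast exposed to compound; growth scored against vehicle-only wells.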
The nature of experiment [4]: NCI Yeast Anticancer Drug Screen. Data for the cln2 rad14 strain (AID 165).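 Note: 0% = growth equal to vehicle treated cultures.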 The settings on record: S. cerevisiae cln2 rad14 strain, stronger effect = higher value. The method, boiled down: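 Growth of compound-exposed yeast (cln2 rad14 genotype) measured and expressed as inhibition relative to vehicle.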
A short description of experiment [5]: NCI Yeast Anticancer Drug Screen. Data for the bub3 strain (AID 167). Particulars: S. cerevisiae bub3 mutant strain, stronger effect = higher value. The method, boiled down: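 Part of a panel of yeast mutants defective in DNA damage repair or cell cycle regulation. Each strain is grown with compound, and inhibition is calculated relative to solvent-treated cultures.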

Experiment [6] is described as follows: NCI Yeast Anticancer Drug Screen. Data for the mlh1 rad18 strain (AID 175). The settings on record: S. cerevisiae mlh1 rad18 strain growth inhibition, stronger effect = higher value. In short, it runs like this:
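In this whole-cell yeast screen, a strain with altered DNA damage repair is challenged with compound, and its growth is measured against matched vehicle-treated controls.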

[7] abbreviates: at 5.0 µM (retest, dose inferred, filed as 0.5).
Setting [8] is: at 50.0 µM (retest, dose inferred, filed as 5.0).

About 79,000 compounds went through this panel and 15% of them were active in at least one assay; those are over-represented in the sample as a whole. Values without a mark were called inactive. Activity calls are given as the source filed them. Cut-off read from the data, not from the text of the source: active = growth inhibition above about 70%; inactive = the rest.

Turning to `COc1ccc(CC2=CC(=O)C(=O)C=C2C)cc1`, the growth inhibition was 2% in experiment [1] (setting [7]); 27% in experiment [1] (setting [8]); 47.4% in experiment [1] (at 50.0 µM); 0% in experiment [2] (setting [7]); 29% in experiment [2] (setting [8]); 11.2% in experiment [2] (at 50.0 µM). Also, the growth inhibition in experiment [3] (setting [7]) was 9%; in experiment [3] (setting [8]) it was 39%; in experiment [3] (at 50.0 µM), 47%; in experiment [4] (setting [7]), 0%; in experiment [4] (setting [8]) it was 4%; in experiment [4] (at 50.0 µM) it was 11.2%. Moreover, the growth inhibition is -2% in experiment [5] (setting [7]); 21% in experiment [5] (setting [8]); 38% in experiment [5] (at 50.0 µM); 14% in experiment [6] (setting [7]); 51% in experiment [6] (setting [8]); 36.4% in experiment [6] (at 50.0 µM).
As for `COC(=O)C12OCC34C(CC5C(C)C6=CC(=O)OC6=CC5(C)C3C(O)C1O)OC(=O)C(O)C24` (configuration not stated), the growth inhibition in experiment [1] (setting [7]) was 26%; in experiment [1] (setting [8]), 84% (active); in experiment [1] (at 50.0 µM), 89.7% (active); in experiment [2] (setting [7]), 30%; in experiment [2] (setting [8]), 82% (active); in experiment [2] (at 50.0 µM), 91.4% (active). Further, the growth inhibition in experiment [3] (setting [7]) was -18%; in experiment [3] (setting [8]), 94% (active); in experiment [3] (at 50.0 µM), 91% (active); in experiment [4] (setting [7]), -6%; in experiment [4] (setting [8]), 96% (active); in experiment [4] (at 50.0 µM), 88.1% (active). Moreover, the growth inhibition is -2% in experiment [5] (setting [7]); 95% (active) in experiment [5] (setting [8]); 89.3% (active) in experiment [5] (at 50.0 µM); 33% in experiment [6] (setting [7]); 93% (active) in experiment [6] (setting [8]); 81.3% (active) in experiment [6] (at 50.0 µM).
On to `COC(=O)C1CCC(=O)N1C(c1ccc(OC)cc1)c1cc(OC)c(OC)c(OC)c1` (configuration not stated), for which the growth inhibition in experiment [1] (setting [7]) was 27%; in experiment [1] (setting [8]) it was 45%; in experiment [1] (at 50.0 µM) it was -33.5%; in experiment [2] (setting [7]), 21%; in experiment [2] (setting [8]), 15%; in experiment [2] (at 50.0 µM) it was 8.55%. Further, the growth inhibition was 32% in experiment [3] (setting [7]); 42% in experiment [3] (setting [8]); 1.95% in experiment [3] (at 50.0 µM); 46% in experiment [4] (setting [7]); 40% in experiment [4] (setting [8]); -7.4% in experiment [4] (at 50.0 µM). The growth inhibition in experiment [5] (setting [7]) is 43%; in experiment [5] (setting [8]) it was 41%; in experiment [5] (at 50.0 µM) it was -8.55%; in experiment [6] (setting [7]), 17%; in experiment [6] (setting [8]) it was 20%; in experiment [6] (at 50.0 µM) it was -10.2%.
With `CCc1ccccc1NC(=O)C(=O)CC(=O)c1ccc(Cl)s1`, the growth inhibition in experiment [1] (setting [7]) was 1%; in experiment [1] (setting [8]), 1%; in experiment [1] (at 50.0 µM), 45.1%; in experiment [2] (setting [7]), -2%; in experiment [2] (setting [8]) it was -40%; in experiment [2] (at 50.0 µM), 2.6%. Besides, the growth inhibition in experiment [3] (setting [7]) was -1%; in experiment [3] (setting [8]), 2%; in experiment [3] (at 50.0 µM), 6.85%; in experiment [4] (setting [7]), -2%; in experiment [4] (setting [8]) it was 6%; in experiment [4] (at 50.0 µM), 26.2%. Besides, the growth inhibition in experiment [5] (setting [7]) is 2%; in experiment [5] (setting [8]), 1%; in experiment [5] (at 50.0 µM) it was -9.55%; in experiment [6] (setting [7]), 0%; in experiment [6] (setting [8]) it was 5%; in experiment [6] (at 50.0 µM), -0.1%.
Consider `OC12C3C4CC5C(C4[C@@H]1Br)C2[C@@](O)(c1c(F)c(F)c(F)c(F)c1F)C53` (some centres not stated), for which the growth inhibition in experiment [1] (setting [7]) is 8%; in experiment [1] (setting [8]), 21%; in experiment [1] (at 50.0 µM), 27.2%; in experiment [2] (setting [7]) it was 3%; in experiment [2] (setting [8]), 8%; in experiment [2] (at 50.0 µM) it was 11.6%. For the same compound, the growth inhibition in experiment [3] (setting [7]) was 3%; in experiment [3] (setting [8]), 3%; in experiment [3] (at 50.0 µM), 27.6%; in experiment [4] (setting [7]), 3%; in experiment [4] (setting [8]), 12%; in experiment [4] (at 50.0 µM), 22.2%. Further, the growth inhibition in experiment [5] (setting [7]) is 8%; in experiment [5] (setting [8]), 54%; in experiment [5] (at 50.0 µM), 79.3% (active); in experiment [6] (setting [7]), 8%; in experiment [6] (setting [8]) it was 35%; in experiment [6] (at 50.0 µM) it was 73.7% (active).
Take `COC1=C(OC)C(=O)C(SCc2ccco2)=CC1=O`: the growth inhibition in experiment [1] (setting [7]) was 37%; in experiment [1] (setting [8]), 98% (active); in experiment [1] (at 50.0 µM), 50.6%; in experiment [2] (setting [7]), 29%; in experiment [2] (setting [8]), 99% (active); in experiment [2] (at 50.0 µM), 73.3% (active). For the same compound, the growth inhibition in experiment [3] (setting [7]) is 53%; in experiment [3] (setting [8]), 99% (active); in experiment [3] (at 50.0 µM), 77.3% (active); in experiment [4] (setting [7]), 51%; in experiment [4] (setting [8]) it was 90% (active); in experiment [4] (at 50.0 µM) it was 36.9%. The growth inhibition in experiment [5] (setting [7]) was 56%; in experiment [5] (setting [8]), 99% (active); in experiment [5] (at 50.0 µM) it was 62.1%; in experiment [6] (setting [7]) it was 28%; in experiment [6] (setting [8]), 77% (active); in experiment [6] (at 50.0 µM) it was 65%.
In the case of `O=C(N=Nc1c(O)[nH]c2ccccc12)C(O)(c1ccccc1)c1ccccc1`, the growth inhibition in experiment [1] (setting [7]) is 18%; in experiment [1] (setting [8]), 32%; in experiment [1] (at 50.0 µM), -6.25%; in experiment [2] (setting [7]) it was 19%; in experiment [2] (setting [8]), 32%; in experiment [2] (at 50.0 µM), -8.75%. In addition, the growth inhibition is 21% in experiment [3] (setting [7]); 82% (active) in experiment [3] (setting [8]); 80.7% (active) in experiment [3] (at 50.0 µM); 26% in experiment [4] (setting [7]); 27% in experiment [4] (setting [8]); 35.5% in experiment [4] (at 50.0 µM). Moreover, the growth inhibition is 12% in experiment [5] (setting [7]); 38% in experiment [5] (setting [8]); 25.9% in experiment [5] (at 50.0 µM); 29% in experiment [6] (setting [7]); 38% in experiment [6] (setting [8]); 29.1% in experiment [6] (at 50.0 µM).
For the compound `CC(=O)Nc1ccc(S(=O)(=O)N/N=C/c2cc(I)cc([N+](=O)[O-])c2O)cc1`, the growth inhibition in experiment [1] (setting [7]) is 9%; in experiment [1] (setting [8]), 71% (active); in experiment [1] (at 50.0 µM), 89% (active); in experiment [2] (setting [7]), 10%; in experiment [2] (setting [8]), 81% (active); in experiment [2] (at 50.0 µM) it was 81.5% (active). Moreover, the growth inhibition in experiment [3] (setting [7]) is 14%; in experiment [3] (setting [8]) it was 69%; in experiment [3] (at 50.0 µM) it was 89.7% (active); in experiment [4] (setting [7]), 1%; in experiment [4] (setting [8]), 35%; in experiment [4] (at 50.0 µM), 83.1% (active). Moreover, the growth inhibition in experiment [5] (setting [7]) is 1%; in experiment [5] (setting [8]), 47%; in experiment [5] (at 50.0 µM), 70.5% (active); in experiment [6] (setting [7]), 12%; in experiment [6] (setting [8]) it was 72% (active); in experiment [6] (at 50.0 µM), 94.3% (active).
Consider `CC(=O)OC[C@@H](OC(C)=O)[C@H](OC(C)=O)c1cnn(-c2ccccc2)n1`, for which the growth inhibition is -3% in experiment [1] (setting [7]); -11% in experiment [1] (setting [8]); -0.85% in experiment [1] (at 50.0 µM); -1% in experiment [2] (setting [7]); -6% in experiment [2] (setting [8]); 3.15% in experiment [2] (at 50.0 µM). For the same compound, the growth inhibition in experiment [3] (setting [7]) is -4%; in experiment [3] (setting [8]) it was 14%; in experiment [3] (at 50.0 µM), 3.25%; in experiment [4] (setting [7]), -1%; in experiment [4] (setting [8]) it was -2%; in experiment [4] (at 50.0 µM) it was -5.7%. Also, the growth inhibition was 13% in experiment [5] (setting [7]); 29% in experiment [5] (setting [8]); 71.8% (active) in experiment [5] (at 50.0 µM); 3% in experiment [6] (setting [7]); -3% in experiment [6] (setting [8]); 12.8% in experiment [6] (at 50.0 µM).
